Each structure is given as a SMILES string. In all, about 300,000 compounds went through this assay and about 37,000 (12%) were called active. Only a selection was taken, and actives are over-represented in it overall. Unmarked numbers belong to inactive results. Rule as the data show it: active = max response mostly above about 13% (no sharp cut-off); inactive = mostly below about 14%.

The assay is described as follows: Cycloheximide Counterscreen for Small Molecule Inhibitors of Shiga Toxin. Also: read at 38.3 µM for the half of the compounds with a filed dose; 0% is about no effect. The note with it: cell reporter, cycloheximide protein synthesis inhibition counterscreen; hits give high values.
Regarding `CCn1cc(CN2CCC(C(=O)Nc3cccc(-c4cccc(Cl)c4)c3)CC2)c(C)n1`, the max response is -9.71%. The figure for `COc1cccc(-n2c(=S)sc3c(=O)n(-c4ccccc4C)c(SCC(=O)O)nc32)c1` is -1.2%; for `CC(=O)Nc1ccc(Nc2c3ccccc3nc3ccccc23)cc1` it is -9.79%. Take `O=C1C=CC(=O)N1c1ccc(N2CCCCC2)cc1`: the max response was 8%. With `CCc1ccccc1NC(=O)c1ccc2snnc2c1`, the max response was -0.462%. Regarding `CCCCCCN=C(CC)c1c(O)n(CCCC)c(=O)[nH]c1=O`, the max response was -2.56%. The figure for `CCOC(=O)C1C/C(=C\C(C)=O)c2cccc(C(F)(F)F)c2O1` (stereo not given) is -2.62%; for `Cc1ccc(S(=O)(=O)N(CC(=O)NCc2ccco2)c2ccccc2C)cc1` it is -4.61%; for `CCc1nn(CCCC(=O)Nc2ccc(C)cc2C)c(=O)c2cc3occc3n12` it is 0.647%. As to `O=C(O)c1cccnc1NC1CCCC1`, the max response was -2.86%.

On to `Cc1ccc(C)c(N2C(=O)CS/C2=N\NC(=O)c2ccccc2Cl)c1`, for which the max response was -3.78%. Regarding `Cc1ccc(Nc2nc(Cl)c(C=O)s2)cc1`, the max response is 46% (active). In the case of `COc1cc2c(C(=O)N3CCN(C)CC3)c(CSc3ccccc3)n(C)c2cc1Br`, the max response is -3.14%.

Take `COc1cc(/C=C/C(=O)O)cc(S(=O)(=O)Nc2ccccc2SC)c1OC`: the max response is -2.09%.

As for `O=C(NNC(=S)NC1CCCCC1)c1ccccc1Cl`, the max response was 5.48%. For `CC(C)C(NS(=O)(=O)c1ccc(-c2ccc(Br)cc2)cc1)C(=O)O` (stereo not given), the max response was 7.4%. As to `CC(=O)c1cccc(NC(=O)c2cc(C)nn2-c2ccccc2)c1`, the max response was 12.3% (active). In the case of `CN1CCN(C(=O)CCc2nc(-c3ccc(Cl)cc3)no2)CC1`, the max response is 7.26%. The figure for `CS(=O)(=O)c1ccc(-c2nnn(CC(=O)Nc3ccc4c(c3)OCCO4)n2)cc1` is 15.4% (active). The figure for `CCOc1ccccc1Nc1ccc(C(=O)O)cc1[N+](=O)[O-]` is -4.22%. Consider `O=C(/C=C/c1c(F)cccc1Cl)Nc1nn[nH]n1`, for which the max response was -1.57%. As for `COc1cc(/C=N/NC(=O)CCc2n[nH]c(=O)[nH]c2=O)ccc1O`, the max response was -0.284%.

For `COCCNC(=O)/C(C#N)=C/c1cccc(OCc2ccccc2)c1`, the max response was 4.87%. Regarding `O=C(Nc1cccc(Cl)c1N1CCOCC1)c1ccc2c(c1)OCCO2`, the max response was 19.9%. For the molecule `O=C(CCc1ccccc1)Nc1ccnn1C1CCN(Cc2ccc(OCCO)cc2)CC1`, the max response is -1.22%. On to `CCOc1ccc(S(=O)(=O)Nc2nc3cc(OC)ccc3s2)cc1`, for which the max response is -4.35%. Regarding `COC(=O)COc1cccc2c(=O)n(CC(=O)NCc3ccccc3)ccc12`, the max response was -1.91%. In the case of `CCOCCCn1c(SCC(=O)Nc2cc(OC)ccc2OC)nc2ccccc2c1=O`, the max response was -2.84%. As for `O=C(Nc1cccc2cccnc12)c1cccc(N2C(=O)CCC2=O)c1`, the max response was -3.63%. For the molecule `COc1ccc(OC)c(Cc2nnc(CCC(=O)NC3CCCC3)o2)c1`, the max response was 18.4% (active). As for `CC(=O)Nc1nc(C)c(-c2csc(Nc3ccc(S(N)(=O)=O)cc3)n2)s1`, the max response is -0.544%. Regarding `Cc1ccc(OCc2cc(C(=O)N(C)CCc3ccccc3)no2)cc1C`, the max response was 62.4% (active). Consider `CC(=O)N1c2ccc(S(=O)(=O)N3CCC(C(=O)N4CCN(c5ccccc5)CC4)CC3)cc2CC1C` (stereo not given), for which the max response is -2.01%. Regarding `O=C(NC(=S)Nc1ncccn1)c1ccccc1Br`, the max response was 14.4% (active). The figure for `CCc1ccc(N(CC(=O)NCc2cccnc2)S(=O)(=O)c2ccccc2)cc1` is 9.39%; for `O=C(CN1CCCCCC1)Nc1c(Cl)cc(Cl)cc1Cl` it is 21.3% (active); for `Cc1ccc(C)c(N2CCN(C(=O)Cn3ncn4cccc4c3=O)CC2)c1` it is -1.35%. With `COC(=O)C1=C(C)NC2=C(C(=O)c3ccccc32)C1c1ccc(-c2ccc(C(=O)O)cc2)o1` (stereo not given), the max response was 28.7% (active). As for `CC(c1ccccc1)(c1ccccc1)c1ccncc1`, the max response is -5.73%. On to `O=C(/C=C/c1ccc(Cl)cc1)Nc1ccc(Br)cn1`, for which the max response was 14.3%. As to `Nc1ccccc1SCc1cc([N+](=O)[O-])cc2c1OCOC2`, the max response is 24.7% (active). Consider `Cn1c(SCC(=O)Nc2ccc(Cl)cc2)nc(O)cc1=O`, for which the max response was -0.536%. As to `CC1(C)C2CCC1(C)C(OC(=O)c1ccc(O)cc1)C2` (stereo not given), the max response was -2.8%. For `Cc1ccc(C(=O)COc2cccc(NC(=O)c3ccco3)c2)cc1`, the max response is 4.03%. As for `Fc1ccc(/C=N/Nc2nc(-c3cccnc3)nc3ccccc23)cc1`, the max response was 46.2% (active). For `CC(C)CCN(C(=O)c1csnn1)C(C(=O)NC1CCCC1)c1ccccc1` (stereo not given), the max response was -2.45%. For the molecule `CC1Cc2ccccc2N1C(=O)c1cc2sccc2n1Cc1ccccc1` (stereo not given), the max response is 10.4%. As for `COc1ccc(CCN(C(=O)COc2ccccc2)c2nc(-c3ccccc3)cs2)cc1OC`, the max response was 5.03%.

On to `COc1ccc(N2CCN(C(=O)C3CCN(C(=O)c4ccccc4Cl)CC3)CC2)cc1`, for which the max response is 0.346%.

As for `C[C@]1(C(=O)NCCc2c[nH]c3ccccc23)C=C[C@@H](Cc2ccccc2)N1C(=O)c1ccccc1`, the max response is 11.9%.

In the case of `COc1cccc(-c2nc(CS(=O)CC(=O)NCc3ccc(F)cc3)c(C)o2)c1` (stereo not given), the max response is -2.32%. Turning to `Cc1c(Br)c([N+](=O)[O-])nn1CC(=O)N1CCN(Cc2ccccc2)CC1`, the max response was 14.4% (active). Regarding `COc1ccc2nc(SCC(=O)Nc3c(C)cc(C)cc3C)[nH]c2c1`, the max response is -5.11%.

With `Cc1cc(=O)oc2c3c(cc(OCC(=O)N[C@H](C(=O)O)c4ccccc4)c12)OC(C)(C)CC3`, the max response was -1.78%.

Turning to `CN(c1ccccc1)S(=O)(=O)c1cccc(NC(=O)Cc2c(F)cccc2Cl)c1`, the max response was 10.4%.

Consider `CCCOc1ccccc1-c1nc(SCCC(=O)O)n[nH]1`, for which the max response was -3.17%.

As for `C/C(=N/NC(=O)c1ccncc1)c1ccc2c(c1)OCO2`, the max response was 0.639%. `Cc1cccc(NC(=O)Cn2c(=O)n(Cc3ccccc3)c(=O)c3c(C)c(C)sc32)c1`: the max response is -2.17%. As for `CCOc1ccc(CN2CCNC(=O)C2CC(=O)NCCCC2CCCC2)cc1` (stereo not given), the max response was 16.3%. For the molecule `O=S(=O)(c1ccc(Br)cc1)c1nc(-c2ccccc2)oc1N1CCOCC1`, the max response was 4.42%. `O=C1CCC(=O)N(c2ccccc2)N1`: the max response is 4.98%. The figure for `Cc1cc(NC(=O)c2cccc(N3C(=O)CCC3=O)c2)no1` is -2.26%; for `Cc1nn(CC(=O)Nc2nc3ccccc3s2)c(C)c1[N+](=O)[O-]` it is 16.7%. With `Cc1ccc2cc3cc(C(=O)N4CCCCCC4)oc3nc2c1`, the max response is 43.7% (active). The figure for `O=C(NCc1cccs1)c1cc(-c2ccccn2)nc2ccc(Br)cc12` is -5.76%. As for `CCOc1cc(C)ccc1OCc1nnc(SCC(=O)Nc2cccc(C(=O)O)c2)n1-c1ccccc1`, the max response is 3.69%. The figure for `Cc1[nH]c2c(C(=O)N3CCCC(CCC(=O)NCc4ccccc4F)C3)cccc2c1C` (stereo not given) is 18.9% (active). As to `COc1ccc(Nc2nc(Cl)nc(NCc3ccco3)n2)cc1`, the max response was 5.68%.

Regarding `O=C(Nc1ccc2ccccc2c1)Nc1ccc2snnc2c1`, the max response is 14.6%. In the case of `Cc1ccc(-c2nnc(SC(C)C#N)n2N)cc1` (stereo not given), the max response was 5.06%. With `COc1ccc(-c2noc(CN(C)S(=O)(=O)c3ccc(C)cc3)n2)cc1`, the max response is -2.54%.

Regarding `O=C(COC(=O)CCCNC(=O)c1ccc(Cl)cc1)Nc1cc(Cl)ccc1Cl`, the max response was -0.294%.

For `Cc1c([N+](=O)[O-])c(N)nn1C`, the max response is -1.77%. As for `CCCCCNC(=O)C1c2ccccc2Oc2ccccc21`, the max response is -1.28%. The value for `Cc1ccc(F)cc1NC(=O)c1cccc(N(C)C)c1` was 28.9% (active). `Cc1cc(O)ccc1-c1cnc2ccccc2n1`: the max response was 34.4% (active). The figure for `Fc1ccccc1CNC(=S)Nc1ccc(Cl)cc1` is 6.56%; for `O=C(/C=C/c1ccc(F)cc1)NCCNC(=O)/C=C/c1ccc(F)cc1` it is -1.57%. Regarding `CCC(C)n1c(-c2cc(OC)c(OC)c(OC)c2)nc2nc3ccccc3nc21` (stereo not given), the max response is 5.57%.

On to `CC(=O)Nc1cccc(C(=O)OCN2C(=O)c3ccccc3C2=O)c1`, for which the max response is -2.39%. The figure for `Cc1ccc2c(=O)cc(C(=O)NCCc3ccc(S(N)(=O)=O)cc3)oc2c1C` is -2.03%. For the molecule `O=C(Nc1ccc(Br)cn1)c1ccc([N+](=O)[O-])o1`, the max response is 48.9% (active).

For the molecule `O=C(NNC(=O)c1ccco1)Nc1ccccc1`, the max response was 12.6%. The figure for `Cc1cc([N+](=O)[O-])c(-c2ccc(/C=N/n3cnnc3)o2)cc1Cl` is 15.8%; for `CN(C)c1ccc(/C=C/C(=O)c2ccc(C(C)(C)C)cc2)cc1[N+](=O)[O-]` it is 9.22%; for `Cc1ccc(C(=O)NC(C)c2ccccc2)cc1Br` (stereo not given) it is 12.6%.

With `CCCCSc1nnc(-c2ccc(C)cc2)o1`, the max response is 40.6% (active). For the molecule `O=C(O)C1CC=CCC1C(=O)Nc1ccccc1C(=O)N1CCN(c2ccccc2)CC1` (stereo not given), the max response is -3.82%.

With `Cc1ccccc1NC(=O)C1CCCN(C(=O)NCc2ccccc2)C1` (stereo not given), the max response was -2.13%. Consider `CC(CN1CCOCC1)OC(=O)c1ccc(C(C)(C)C)cc1` (stereo not given), for which the max response is 16.4% (active). As for `CC(=NC1CCN(Cc2ccccc2)CC1)c1c(O)[nH]c(=O)[nH]c1=O`, the max response is -1.74%. As for `O=C(Cc1cccs1)N1CCCC(c2nc(-c3ccc(S(=O)(=O)N4CCCC4)cc3)no2)C1` (stereo not given), the max response was -2.82%.

`Cc1ccccc1-c1n[nH]c(=S)n1C`: the max response was 6.29%.

Regarding `COC(=O)c1ccc(NC(=O)c2ccccc2NS(=O)(=O)c2ccccc2)cc1`, the max response was 7.47%. For the molecule `Cc1cc(C2=NNC(=Nc3ccc(S(=O)(=O)N4CCOCC4)cc3)SC2)c(C)n1CC1CCCO1` (stereo not given), the max response is 19.4%.

The record behind these values is PubChem BioAssay AID2314 (National Center for Advancing Translational Sciences (NCATS), 2010).
